CYP2C9 act: CYP2C9 (human) activation | P11712 | recombinant CYP2C9, luciferin-H conversion, luminescence; active compounds read high; factor 1 = untreated enzyme, 0 = blocked | activation factor at 5 µM | 1.4% of 96,000 active | AID 1024;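 active = activation factor of 2 or more for CYP2C9 at a 5 µM dose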;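 also: 0 = sulfaphenazole-blocked wells and 1 = vehicle-only wells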
Target sequence (P11712 whole entry, looked up): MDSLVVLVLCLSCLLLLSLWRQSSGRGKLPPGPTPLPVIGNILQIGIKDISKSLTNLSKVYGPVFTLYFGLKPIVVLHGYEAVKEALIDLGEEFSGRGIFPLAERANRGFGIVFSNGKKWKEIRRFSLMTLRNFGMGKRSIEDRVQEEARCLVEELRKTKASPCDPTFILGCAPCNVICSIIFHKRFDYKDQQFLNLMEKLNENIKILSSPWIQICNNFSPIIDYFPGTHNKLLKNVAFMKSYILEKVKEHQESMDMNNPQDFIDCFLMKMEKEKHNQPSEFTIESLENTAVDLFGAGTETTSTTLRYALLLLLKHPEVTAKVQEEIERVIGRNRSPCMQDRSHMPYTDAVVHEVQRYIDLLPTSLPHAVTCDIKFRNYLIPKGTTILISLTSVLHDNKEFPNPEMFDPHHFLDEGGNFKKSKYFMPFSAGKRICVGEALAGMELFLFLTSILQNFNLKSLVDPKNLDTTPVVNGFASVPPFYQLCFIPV
CYP2C19 act: cytochrome P450 2C19 (human) activation; P33261; recombinant CYP2C19, luciferin-H EGE luminescence; active compounds read high; 0 = fully inhibited enzyme, 1 = untreated enzyme; activation factor at 5 µM; 96,000 tested, under 10 active; AID 1025;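 active = activation factor of at least 2 at 5 µM in the primary screen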;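 also: 0 = wells with 2.5 mM tranylcypromine and 1 = vehicle-only wells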
PTK2B oligo ant: blocks oligomerization of human Pyk2 in cells. Q14289. z-score (the deposit names both 25 µM and 10 µM). 0.83% of 99,000 active. Q293 cells, Pyk2 FERM NanoBiT luminescence; active compounds read low;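 active = Z-score of -3 or lower, scaled per plate to the spread of control and sample wells; inactive = z-score above -3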;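 also: negative z-score means lost luminescence so less FERM oligomerization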
CYP2C9 inhib: inhibitors of human CYP2C9 | P11712 | inhibition, % at 5 µM | CYP2C9 Supersomes, luciferin-H conversion, luminescence | 20% of 96,000 active;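 active = blocking of liver enzyme CYP2C9 beyond about 50% at 5 µM, limit read from the data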
Cav32 inh: blocks human Cav3.2 T-type calcium channel; Cav3.2-expressing cells, Fluo-4 calcium fluorescence FDSS; active compounds read low; O95180; 4% of 100,000 active; AID 449739; B-score at 10 µM;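 active = single-dose well whose peak fluorescence ratio is a statistical outlier from its plate by either plate-standardised score or position-corrected B-score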
CYP2C19 inh: human CYP2C19 inhibition. 21% of 96,000 active. CYP2C19 Supersomes, luciferin-H EGE luminescence, 30 min. inhibition, % at 5 µM. P33261;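 active = CYP2C19 inhibition above a set limit at 5 µM in the primary screen, cut at about 50% in these data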;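 also: plate controls were negative control wells for no effect and 2.5 mM tranylcypromine positive control for full effect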
Numbers without * were called inactive; . = no result given. A selection: hits, their analogues and other compounds. The true share with any hit is near 27%.

SMILES	CYP2C9 act	CYP2C19 act	PTK2B oligo ant	CYP2C9 inhib	Cav32 inh	CYP2C19 inh
S=C1NC(c2ccccc2)N2C(=S)NC(c3ccccc3)N12 (stereo not drawn)	0.2	0.1	0.07	78*	-1.3	94*
O=C(Nc1c(-c2ccccc2)nc2ccccn12)c1ccco1	0.8	1	1	24	0.8	2
O=C1c2ccccc2C(=O)N1CCc1nc(-c2ccc(Cl)cc2)no1	0.7	0.8	-0.61	29	0.82	22
CCCCNS(=O)(=O)c1cccc(S(=O)(=O)N2CCCC2)c1	0.6	0.7	1.2	38	.	32
CCOC(=O)CSc1cc(C(F)(F)F)nc(-c2ccccn2)n1	1	1.1	0.94	0	-8.9e-05	-9
O=C1CCCC(=O)C1=Cc1c[nH]c2ccccc12	0.8	0.9	0.35	15	1.4	8
COc1nc(Nc2ccc3c(c2)OCO3)nc(OC)n1	0.3	0.5	.	68*	0.77	49
O=C(CCN1C(=O)c2ccncc2C1=O)NCc1ccc(Cl)cc1	0.8	1	0.69	19	0.23	-3
CCCCn1c(NC(=O)c2ccccc2)nc2ccccc21	0.3	0.4	-1.5	73*	-1.1	61*
COc1ccc(S(=O)(=O)N2CCCC(C(=O)Nc3ccc4c(c3)OCCO4)C2)cc1 (stereo not drawn)	.	.	-0.3	.	-0.35	.
FC(F)(F)c1cccc(N2CCN(CC3CC=CCC3)CC2)c1 (stereo not drawn)	1.1	0.2	0.28	-12	.	80*
c1ccc(-n2nnnc2NC2CCCCC2)cc1	0.9	0.8	0.33	9	.	20
CCCS(=O)(=O)N1CCCC(C(=O)NCCCN(C)c2ccccc2)C1 (stereo not drawn)	0.8	0.9	0.49	21	0.59	15
Cc1ccccc1CNC(=O)c1ccccc1	0.9	0.4	0.31	11	-0.28	57*
CC1CCC(N2CCN(c3ncccn3)CC2)C1 (stereo not drawn)	1	0.5	0.18	3	-1.2	46
Cc1cc(C)c(NC(=O)CCCC(=O)O)c(Cl)c1	1.1	1	0.62	-11	1.5	0
Cc1ccnc(NS(=O)(=O)c2ccc(NC(=O)C34CC5CC(C)(CC(C)(C5)C3)C4)cc2)n1	0.4	1	-0.23	58*	-0.97	-1
O=C(Cn1cc2c(n1)CCCC2)NCc1cccnc1	0.9	0.9	.	14	0.48	11
Oc1ccccc1-c1nc(NCC2CCCO2)c2ccccc2n1 (stereo not drawn)	0.6	0.9	-2.4	41	-1.5	8
CN(C(=O)Nc1ccc(S(=O)(=O)N(C)C)cc1)C1CCCCC1	1.1	1.1	1.9	-14	0.05	-8
O=C(CSc1nnc(-c2ccc(Br)cc2)o1)N1CCN(C(=O)c2ccco2)CC1	0.9	0.9	0.73	11	0.26	8
CC1CN(C(=O)CSc2nnc3c(Cl)cc(Cl)cn23)CC(C)O1 (stereo not drawn)	0.9	1.1	0.58	6	0.067	-6
CCOC(=O)c1sc2nc(N3CCOCC3)c3c(c2c1N)CCN(Cc1ccccc1)C3	0.9	1	2	9	0.11	-4
CCOc1ccccc1NC(=O)CN(c1ccc(C)cc1)S(=O)(=O)c1c(C)n[nH]c1C	0.1	0.3	-2	95*	-0.4	73*
CCOCCCNC(=O)Cc1c(C(=O)O)[nH]c2ccc(Cl)cc12	.	.	.	.	-0.27	.
SMILES	CYP2C9 act	CYP2C19 act	PTK2B oligo ant	CYP2C9 inhib	Cav32 inh	CYP2C19 inh
Cc1ccc(-c2nn(C)c(=O)c3ccccc23)cc1CNC(=O)c1ccco1	0.7	0.9	-0.31	32	0.96	15
CCCCCNC(=O)N[C@H](C(=O)O)C(C)C	.	.	0.12	.	.	.
O=C(CSc1nnc2sc3ccccc3n12)c1ccco1	1.8	0.5	0.13	-78	0.4	51*
CCOC(=O)c1sc(NC(=O)COC(=O)Cn2cnc3ccccc32)c(C(=O)OCC)c1C	.	.	0.1	.	.	.
COC(=O)C1C(=O)C2=C(CC1C)NC(C)=C(C(=O)OCCOc1ccccc1)C2c1ccc(C)o1 (stereo not drawn)	.	.	-3.9*	.	-5.2*	.
O=c1[nH]c(NCCCO)nc2c1C1(CCCC1)Cc1ccccc1-2	1	1.1	-1.2	3	-4.1*	-14
O=C(CCCN1C(=O)c2ccccc2C1=O)NC1CCCCCC1	0.6	0.6	0.16	39	0.065	44
COc1ccc(OC)c(NS(=O)(=O)c2ccc(NC(C)=O)cc2)c1	0.7	0	0.36	29	0.34	100*
CCCCCOC(=O)Cn1c(=O)oc2ccccc21	1.2	0.1	.	-21	0.43	89*
COc1ccccc1C(=O)NCCCn1cc(Br)c(C)n1	0.8	0.3	-0.23	21	0.38	73*
Cc1ccc(S(=O)(=O)N/N=C\c2cccnc2)cc1	0.8	0.8	0.52	23	0.63	15
CCO[C@@H]1OC(C(=O)NCc2nc3ccccc3[nH]2)=C[C@H](c2ccc(C(F)(F)F)cc2)[C@H]1CCCO	.	.	.	.	-1.9	.
CCN(CC)CCNC(=O)Cc1c(C(=O)O)n(C)c2ccccc12	1.1	1.1	0.91	-11	0.4	-12
COC(=O)c1ccccc1NC1=C/C(=N\S(=O)(=O)c2cccs2)c2ccccc2C1=O	0.2	0.3	-5*	83*	-2.6	67*
CCCn1c(SCc2cc(=O)[nH]c3ccccc23)nc2c1c(=O)n(C)c(=O)n2C	1	1.1	1.6	-3	1.2	-5
Cc1cccc2c(=O)c(C(=O)NCCCN3CCOCC3)c[nH]c12	.	.	0.39	.	0.12	.
Cc1occc1C(=O)N1CCN(c2ccc(Cl)c(Cl)c2)CC1	0.2	0	-0.61	83*	0.22	98*
CCN(CC)c1ccc(/C=c2\sc3nnc(-c4ccccc4Cl)n3c2=O)cc1	0.8	0.9	-1.7	19	-4.7*	6
Cc1cc(C)c[n+](-c2nc3ccccc3nc2[N-]S(=O)(=O)c2ccc(Cl)cc2)c1	.	.	-0.15	.	.	.
Cc1noc(C)c1CN1C(=O)NC2(CCCCCCC2)C1=O	0.7	0.4	-0.26	30	0.19	61*
CCOc1ccc(Oc2cc(NC(=O)c3ccco3)cc([N+](=O)[O-])c2)cc1	0.5	0.7	.	53*	.	33
Cc1nc(OCC(=O)c2ccc(Cl)cc2)c(C#N)c2c1COC(C)(C)C2	0.8	0.5	-0.72	18	0.83	52*
CCOC(=O)N1CCN(C(=O)c2cnn(-c3ccccc3)c2NC(=O)c2ccccc2F)CC1	1.2	1.1	0.28	-24	-0.028	-10
CC(Oc1ccccc1)C(=O)N1CCCc2ccccc21 (stereo not drawn)	0.4	0.1	0.72	56*	0.038	91*
COc1ccc2[nH]c(=O)c(CN(Cc3ccccc3OC)Cc3nnnn3CC3CCCO3)cc2c1 (stereo not drawn)	0.6	0.3	1.2	41	-0.29	70*
